Assay outcomes (PubChem BioAssay)
In the library only some 18% were active in any assay of this set; here they are far more common.
TDP1 cell noCPT: qHTS for Inhibitors of human tyrosyl-DNA phosphodiesterase 1 (TDP1): qHTS in cells in absence of CPT | 15% of 420,000 active | DT40 Tdp1-/- hTDP1 cells, no CPT, ATP luminescence, 48 h | Potency, µM (doses to about 46.2 µM), inactives show at the highest dose activity change, negative = growth inhibition, usual class: inhibitors; note: potency is the fitted concentration of half-maximal effect; % is set by controls: 0 for no effect and ±100 for the full control effect; nearly all actives have a fitted effect of over 55% in size
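Growth of hTDP1-complemented DT40 Tdp1-knockout cells is measured by ATP luminescence after at least 48 hr compound exposure at 37 °C, with DMSO substituting for the 20 nM CPT used in the parallel screen.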
TDP1 block: qHTS Assay for Inhibitors of Tyrosyl-DNA Phosphodiesterase (TDP1) | recombinant TDP1, AlphaScreen DNA substrate cleavage | Potency, µM (titrated, usually from 130 µM), without a hit: top-dose activity change, negative = inhibition, actives largely listed as inhibitors | 0.28% of 350,000 active | AID 485290, 2010; note: potency is the fitted concentration of half-maximal effect; % is set by controls: 0 for no effect and ±100 for the full control effect; nearly all actives have a fitted effect of over 40% in size
Target sequence (Q9NUW8 whole entry, looked up): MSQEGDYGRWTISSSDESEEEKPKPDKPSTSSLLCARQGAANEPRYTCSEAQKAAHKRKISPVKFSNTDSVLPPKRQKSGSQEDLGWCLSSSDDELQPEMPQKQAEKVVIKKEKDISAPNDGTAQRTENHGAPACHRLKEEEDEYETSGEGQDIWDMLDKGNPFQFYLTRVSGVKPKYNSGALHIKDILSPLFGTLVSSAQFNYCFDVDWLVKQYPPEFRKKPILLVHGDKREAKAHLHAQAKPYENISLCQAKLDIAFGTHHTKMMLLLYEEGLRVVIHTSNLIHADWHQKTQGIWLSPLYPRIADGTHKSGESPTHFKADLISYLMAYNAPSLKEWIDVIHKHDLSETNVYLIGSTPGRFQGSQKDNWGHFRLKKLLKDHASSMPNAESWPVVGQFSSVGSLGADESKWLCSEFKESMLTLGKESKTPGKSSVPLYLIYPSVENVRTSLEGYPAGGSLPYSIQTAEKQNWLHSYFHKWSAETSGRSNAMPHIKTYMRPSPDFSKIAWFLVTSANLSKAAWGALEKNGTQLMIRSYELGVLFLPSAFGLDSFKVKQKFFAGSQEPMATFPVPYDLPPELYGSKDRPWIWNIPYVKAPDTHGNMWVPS
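Here, a 5' biotin and 3' phosphotyrosine-FITC DNA oligonucleotide reports Tdp1 activity: intact substrate bridges AlphaScreen beads, while cleavage leaves a 3' phosphate and drops signal. All incubations at room temperature.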
DT40 TDP1 CPT: qHTS for Inhibitors of human tyrosyl-DNA phosphodiesterase 1 (TDP1): qHTS in cells in presence of CPT. Potency, µM (series often up to 46.2 µM), inactives show top-dose activity change, negative = growth inhibition, hits mostly inhibitors. AID 686979, 2013. 12% of 420,000 active. chicken DT40 Tdp1-/-;hTDP1 cells + 20 nM CPT, ATP luminescence, 48 h; note: potency is the fitted concentration of half-maximal effect; % is set by controls: 0 for no effect and ±100 for the full control effect; nearly all actives have a fitted effect of over 55% in size
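Chicken DT40 Tdp1-/- cells stably complemented with human TDP1 were seeded at 400 cells/well in medium containing 20 nM camptothecin, exposed to pin-transferred compounds, and grown at 37 °C for at least 48 hr. Viability was read as ATP luminescence.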
TGFb SMAD3 inh: qHTS for Inhibitors of TGF-b; AID 588855, 2011; HepG2 CAGA-GFP TGF-b/SMAD3 reporter, GFP fluorescence, 18 h; TGF-beta stimulated, 500 pg/mL final; 1.2% of 410,000 active; Potency, µM (titrated, usually from 46.1 µM), without a hit: at the highest dose activity, negative = inhibition, actives largely listed as inhibitors; note: potency is the fitted concentration of half-maximal effect; % is set by controls: 0 for no effect and ±100 for the full control effect; nearly all actives have a fitted effect of over 65% in size
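First, reporter cells (HEPG2 CAGA-GFP) rested 2 h at 37 degrees C. Next, compounds were pinned in and TGF-beta added to 500 pg/mL final. After 18 h, GFP was imaged per cell and summed per well.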
HepG2 viability: qHTS for Inhibitors of TGF-b: Cytotox Counterscreen; HepG2 CAGA-GFP viability, ATP luminescence, 18 h; Potency, µM (doses to about 46.1 µM), without a hit: at the highest dose activity change, negative = cytotoxicity, usual class: cytotoxic; 0.76% of 410,000 active; AID 588856, 2011; note: potency is the fitted concentration of half-maximal effect
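CellTiter-Glo luminescence gave cytotoxicity after 18 hours at 37 degrees C. The cells were HepG2 CAGA-GFP in 1% FBS DMEM, stimulated with 500 pg/mL TGF-beta after compound addition. %Activity was normalised to no-cell wells (complete cell-killing) and DMSO (no toxicity), and curves were fitted and classified.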
IL1B secr inh: qHTS for Inhibitors of Inflammasome Signaling: IL-1-beta AlphaLISA Primary Screen | AID 743279, 2014 | activity change, % at 57.5 µM | 4.7% of 360,000 active | THP-1 LPS/ATP IL-1B secretion, AlphaLISA, 16 h; stronger effect = lower value; in the data active = activity change below about -50%; inconclusive = mostly about -30% to -49%; note: % is set by controls: 0 for no effect and ±100 for the full control effect
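THP-1 cells pretreated 1 hr with compounds (up to 57.5 uM final), then stimulated with LPS (250 ng/mL final) plus ATP (1.25 mM final); secreted IL-1B measured by AlphaLISA after 16 hr, decreased signal indicating inhibition.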
An asterisk follows results filed as active; ? = inconclusive; · = no result given; [ ] = dose if it differs, or a comment. Unless noted, calls come from the whole dose curve; as a rule, active = well fitted curve in the direction sought with a large enough effect; inconclusive = small, poorly fitted or top-dose-only effect, or another doubt; inactive = no such curve, though single readings can be large; an effect the other way counts as inactive or inconclusive.

SMILES	TDP1 cell noCPT	TDP1 block	DT40 TDP1 CPT	TGFb SMAD3 inh	HepG2 viability	IL1B secr inh
CCC(CC)c1nnc(NC(=O)c2cc([N+](=O)[O-])ccc2N2CCOCC2)s1	18µM*	2%	?	-7%	-23%	1
Cc1ccccc1-c1nc(CS(=O)(=O)CC(=O)NCCCc2ccccc2)c(C)o1	?	7%	?	?	-27%	·
FC(F)(F)c1cc(Cl)c2nc(-c3ccco3)c(Cc3ccccc3C(F)(F)F)n2c1	15µM*	·	?	·	·	0
O=[N+]([O-])c1ccc(-c2nc(Cl)c3c(n2)CCCC3)o1	16µM*	·	9.2µM*	?	-100%	-94*
O=C(COc1ccc(Br)cc1F)Nc1nnc(C2CC2)s1	4%	0%	6%	-7%	-8%	-3
CCn1cc(C(=O)OCC(=O)Nc2cccc(C(C)=O)c2)c(=O)c2ccc(C)nc21	-36%	-3%	-11%	16%	7%	·
CCOC(=O)c1c(C)oc2nc(C)nc(NCC3CCN(Cc4cc(C)ccc4C)CC3)c12	-20%	0%	-9%	12%	1%	·
NC(=O)c1ccsc1NC(=O)CCS(=O)(=O)c1ccc(Cl)cc1	?	13%	?	-12%	-3%	1
COc1ccc(N2CCN(C(=O)CSc3nnc(-c4cccnc4)n3-c3ccc(F)cc3)CC2)cc1	21µM*	0%	?	4%	-3%	-18
O=C(CN1CCOCC1)N/N=C/c1ccc(C(=O)O)cc1	19%	-8%	-5%	0%	4%	-12
CC(=O)CCc1oc2ccc(NC(C)=O)cc2c1-c1ccc(C)o1	-19%	8%	-1%	6%	-20%	-13
CCOC(=O)N1CCN(c2nc3ccccc3nc2C(C#N)C(=O)NCCc2ccccc2)CC1 (stereo not drawn)	21µM*	-3%	16µM*	-1%	3%	-2
O=C1C(c2[nH]c3ccc(S(=O)(=O)O)cc3c2O)=Nc2ccc(S(=O)(=O)O)cc21	-17%	?	-19%	9%	6%	·
CCCc1nc2ccccc2n1CC(O)COc1ccc(C(=O)OC)cc1 (stereo not drawn)	21µM*	5%	12µM*	?	-28%	·
COc1ccc(CCNC(=O)Nc2ccc3c(c2)c(=O)n(C)n3Cc2ccc(Cl)cc2)cc1OC	?	·	8.2µM*	6%	-12%	-16
O=C(c1cnc(N2CCCCC2)c2ccccc12)N1CCN(c2ccc(Cl)cc2)CC1	23µM*	-2%	15µM*	?	-11%	·
CSc1nnc(C2CCN(CC(=O)Nc3ccccc3N3CCOCC3)CC2)n1C	-22%	·	-2%	5%	8%	30
COc1cccc(C(=O)NCc2cn3ccccc3n2)c1	17%	11%	3%	0%	-19%	·
CCN(CC)C(=O)C1CCCN(c2ncnc3c2cnn3-c2cccc(C)c2)C1 (stereo not drawn)	16µM*	0%	?	-6%	-18%	-56*
CCc1ccc(-c2nc(CS(=O)CC(=O)NCc3ccc4c(c3)OCO4)c(C)o2)cc1 (stereo not drawn)	-28%	6%	-26%	-13%	-2%	25
COc1ccc(CC(=O)N2CCc3cc(OC)c(OC)cc3C2COc2ccc3c(C)cc(=O)oc3c2)cc1OC (stereo not drawn)	-3%	3%	2%	-17%	3%	·
Cn1cnnc1SCC(=O)Nc1ccc2nc(SCc3ccccc3)sc2c1	?	9%	?	?	-9%	-23
Oc1ccc(C(c2nnnn2CCc2ccccc2)N2CCN(c3nc4ccccc4s3)CC2)cc1 (stereo not drawn)	13µM*	·	16µM*	-2%	-13%	-50*
Cc1ccc(C(=O)CSc2nnc(COc3cccc(C)c3)o2)cc1	-17%	-10%	4%	-6%	-7%	13
CSc1nnc2[nH]c(=O)cc(C)n12	-8%	3%	12%	1%	16%	·
SMILES	TDP1 cell noCPT	TDP1 block	DT40 TDP1 CPT	TGFb SMAD3 inh	HepG2 viability	IL1B secr inh
COc1ccc(-c2noc(N3CCN(c4cccc(C)c4C)CC3)n2)cc1OC	7.3µM*	5%	18µM*	?	-35%	·
COc1ccc(-c2cnnc(N/N=C/c3ccc(C)o3)n2)cc1	18µM*	4%	?	-1%	-12%	-19
N#CCC(=O)N/N=C/c1cn(Cc2cccc3ccccc23)c2ccccc12	3.7µM*	7%	5.2µM*	?	-24%	0
CNc1ccc(C=C2C=CC=C2)cc1	?	·	11µM*	-24%	-4%	·
Fc1cccc(NCc2ccccc2-c2nnc(-c3ccccc3Cl)o2)c1	?	-2%	?	2%	0%	·
CNc1ccc2ncc(-c3ccc(OC)c(OC)c3)n2n1	2.1µM*	·	2.6µM*	-21%	-33%	-66*
CC(C)CC1(C)NC(=O)N(CC(=O)Nc2ccc3c(c2)CCC3)C1=O (stereo not drawn)	26µM*	0%	?	-15%	-14%	0
O=c1cc(CN2CCN(c3ccccc3)CC2)c2cc(O)c(-c3ccccc3)cc2o1	10µM*	4%	5.8µM*	-11%	-84%	24
COc1ccc(C(C[N+](=O)[O-])c2c(C)[nH]n(-c3ccccc3)c2=O)cc1 (stereo not drawn)	16µM*	·	13µM*	-24%	-22%	-52*
O=C1NC(=O)c2cc([N+](=O)[O-])ccc21	·	18%	·	·	·	·
